Assay outcomes as filed in PubChem.
Integrin act MD: qHTS for Activators of Integrin-Mediated Alleviation for Muscular Dystrophy; Potency, µM (top dose mostly 38.3 µM), for the others: at the top dose activation, hits mostly activators; alpha7betagal myoblasts, beta-gal FDG fluorescence, 48 h; hit rate 0.064% among 350,000;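 also: potency is read from the fitted curve at half-maximal effect; 100% = response of the positive control SU9516; nearly all actives have a fitted effect of over 60% in size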
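Alpha7betagal+/- myoblasts (passage 13) were plated 16-24 hr, then exposed to compounds (1:260 dilution of DMSO stock) for 48 hours at 37C. After MPER lysis, β-galactosidase reporter activity was read as FDG fluorescence (ex 480/em 540) after 30 minutes.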
Anesthetic bind: qHTS Assay for Identification of Novel General Anesthetics; Ferritin light chain (Equus caballus), P02791; apoferritin/1-aminoanthracene competitive binding, fluorescence; Potency, µM (highest dose often 77.5 µM), without a hit: top-dose activity change, negative = displacement, most hits filed as inhibitors; hit rate 0.074% among 350,000; AID 485281, 2010; also: potency is read from the fitted curve at half-maximal effect; % is scaled to controls: 0 for no effect and ±100 for the full control effect; nearly all actives have a fitted effect of over 20% in size
Target sequence (P02791 2-175 limits assumed): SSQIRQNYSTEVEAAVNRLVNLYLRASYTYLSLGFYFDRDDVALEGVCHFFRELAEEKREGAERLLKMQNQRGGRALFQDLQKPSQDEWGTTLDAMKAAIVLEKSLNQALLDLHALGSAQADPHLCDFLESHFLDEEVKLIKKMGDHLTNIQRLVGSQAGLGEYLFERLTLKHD
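10 uM apoferritin + 50% sat. 1-AMA, PBS; cpd 10 min RT; Ex380/Em535 endpoint; normalized to free probe vs complex; 4-param Hill fit; propofol titration as pos. ctrl.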
IL2 activator: qHTS of IL-2 Activators; IL-2 activation reporter assay, cell-based qHTS; stimulated with anti-CD3/CD4/CD28 beads; in transgenic mouse T cells; activation, % (series mostly up to about 46 µM); hit rate 0.065% among 360,000; AID 652025, 2013; in the data active = activation above about 50%; inconclusive = mostly about 30% to 49%; also: 0% is about no effect
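Screening format: compound pinned onto unstimulated transgenic mouse T cells, 60 min incubation, then anti-CD3/anti-CD4/anti-CD28 bead stimulation for 18 hours at 37 degrees C, followed by EGFP and DsRed detection.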
PKM2 activator: qHTS Assay for Activators of Human Muscle isoform 2 Pyruvate Kinase; Potency, µM (highest dose often 57.5 µM), for inactives: at the highest dose activation, actives largely listed as activators; AID 1631, 2009; hit rate 0.34% among 260,000; purified PKM2, Kinase-Glo ATP luminescence, activation; response scale: 0% is enzyme alone, no compound; also: potency is read from the fitted curve at half-maximal effect; % is scaled to controls: 0 for no effect and ±100 for the full control effect; nearly all actives have a fitted effect of over 55% in size
Target sequence (P14618 whole entry, looked up, canonical isoform): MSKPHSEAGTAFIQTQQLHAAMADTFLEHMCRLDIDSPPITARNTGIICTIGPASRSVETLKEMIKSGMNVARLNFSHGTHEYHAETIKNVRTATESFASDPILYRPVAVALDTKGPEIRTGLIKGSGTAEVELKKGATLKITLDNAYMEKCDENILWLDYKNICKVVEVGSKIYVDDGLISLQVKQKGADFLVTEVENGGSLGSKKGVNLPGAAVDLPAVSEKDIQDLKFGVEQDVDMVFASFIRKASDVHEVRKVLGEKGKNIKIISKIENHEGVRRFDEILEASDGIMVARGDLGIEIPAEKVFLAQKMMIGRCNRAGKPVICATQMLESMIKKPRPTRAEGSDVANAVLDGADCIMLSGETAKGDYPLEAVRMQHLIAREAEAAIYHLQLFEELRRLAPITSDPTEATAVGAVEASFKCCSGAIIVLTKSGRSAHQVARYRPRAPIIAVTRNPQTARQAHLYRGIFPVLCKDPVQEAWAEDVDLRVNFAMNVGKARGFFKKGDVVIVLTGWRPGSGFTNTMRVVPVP
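hPK-M2, >95% pure; 0.1 mM ADP / 0.5 mM PEP final; imidazole pH7.2 buffer w/ 7 mM MgCl2, 50 mM KCl; 1 h RT; Kinase-Glo lum. Intermediate enzyme activity for dual inhibitor/activator qHTS.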
BRCA1 expr act: qHTS Assay to Identify Small Molecule Activators of BRCA1 Expression; hit rate 1.1% among 380,000; MCF7-BRCA1-FFLuc reporter, luminescence, 48 h; response scale: scaled: vehicle 0%, 10 µM genistein 100%; Potency, µM (titrated, usually from 46.1 µM), inactives show at the top dose activation, hits mostly activators; also: potency is read from the fitted curve at half-maximal effect; nearly all actives have a fitted effect of over 80% in size
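MCF7-BRCA1-FFLuc cells, 2000/well in phenol-red-free MEM, attached 2 h then treated 48 h at 37 C. Luciferase luminescence read 15 min after reagent; normalized to genistein maximum activation (10microM) and DMSO, concentration-response fitted.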
Numbers without * were called inactive; i = inactive; ? = inconclusive; nt = not tested or not shown; [ ] = remark or other dose. Shown are actives, neighbours in structure and some others; about 1.3% of the full set was active somewhere. Unless noted, calls follow the shape of the dose curve; as a rule, active = well fitted curve in the direction sought with a large enough effect; inconclusive = small, poorly fitted or top-dose-only effect, or another doubt; inactive = no such curve, though single readings can be large; an effect the other way counts as inactive or inconclusive.

SMILES	Integrin act MD	Anesthetic bind	IL2 activator	PKM2 activator	BRCA1 expr act
Cc1nc(-c2ccc3c(c2)OCCO3)cs1	2%	?	0	-5%	7.9µM*
CN(C)CCCNC(=O)/C(=N\O)c1ccccc1	13%	-13%	0	4%	-1%
O=C(Cc1ccccc1)c1ccc(O)cc1	0%	nt	0	nt	11µM*
COc1ccc(C(=O)Nc2ccc(SC(F)F)cc2)cc1	7%	-10%	0	2%	1.3µM*
CCN(CC)C(=S)SCC(=O)c1ccccc1	17%	?	-1	-1%	7.9µM*
CC(C)(C)NC(=O)NC(=O)CSc1ncc(C(F)(F)F)cc1Cl	-21%[7.66 µM]	-16%	-1	0%	-21%
CC(=O)Nc1cccc(NC(=O)CSc2ccc(-c3cccnc3)nn2)c1	10%	-4%	-3	32µM*	-48%
CCN(CC)C(=S)SCC(=O)c1ccc(F)cc1	-50%	?	0	0%	3.2µM*
CC1=C(c2ccc(Cl)cc2)S(=O)(=O)N=C1N1CCN(c2cccc(C)c2)C(C)C1 (stereo not given)	nt	1%	nt	nt	nt
Cc1ccc2cc(CN(Cc3ccco3)C(=O)NCc3ccccc3)c(=O)[nH]c2c1C	-13%	7%	-1	-3%	-27%
CC(C)(C)c1ccc(C(=O)CS(=O)(=O)c2ccccc2)cc1	-6%	?	0	18%	4µM*
O=c1c2ccccc2nnn1COc1cccc2ccccc12	-36%	?	0	12%	8.9µM*
c1ccc(CCNc2nc(-c3ccccn3)cs2)cc1	-18%	?	0	0%	?
Clc1cccc(N2CCN(c3ncnc4c3nc3n4CCCCC3)CC2)c1	nt	99%	nt	nt	-57%
CCOc1ccc2c(c1)sc(=NC(=O)C1CC1)n2C	26%	-6%	0	-5%	2.8µM*
CC(=O)c1cccc(NC(=O)Nc2ccc3c(c2)CCC3)c1	11%	-10%	-4	-9%	7.1µM*
Cc1cc(O)ccc1Nc1cc(-c2cccc(N(C)C)c2)ncn1	nt	nt	0	nt	5.6µM*
CC1CCN(C(=O)COC(=O)c2ccc3c(c2)OCCO3)CC1	6%	nt	0	nt	?
CCCCC(=O)Nc1ccc(C2C(=O)c3ccccc3C2=O)cc1	36%	nt	2	nt	4µM*
COC(=O)c1ccc(C(NC(=O)OCc2ccccc2)/C(I)=C/[C@@H](C)C(=O)NCc2ccc(C)o2)cc1 (stereo not given in full)	nt	?	nt	14µM*	nt
O=C(Nc1ccc2c(c1)CCC2)c1cccc(F)c1	9%	1%	-3	12%	?
Cc1ccc(-c2[nH]n3c(=O)c4c(nc3c2C)CCCC4)cc1	14%	-12%	0	-1%	12%[1.84 µM]
Cc1nc2ccc(NC(=O)c3ccc4ccccc4n3)cc2s1	?	-3%	-1	-6%	26%
CN(C)c1ccc(/C=C/c2ccnc3ccc(N)cc23)cc1	nt	nt	nt	nt	-38%
CNc1ccc(/C=C/c2ccnc3ccccc23)cc1	nt	nt	nt	nt	7%
SMILES	Integrin act MD	Anesthetic bind	IL2 activator	PKM2 activator	BRCA1 expr act
Nc1c(C(=O)Nc2nccs2)sc2nc(-c3cccs3)cc(C(F)(F)F)c12	-4%	113%	104*	6%	-49%
COc1cccc2c1CCCC2CCCN1CCN(C2CCCCC2)CC1 (stereo not given)	nt	-2%	nt	nt	nt
c1ccc(OCc2nc(-c3ccncc3)no2)cc1	-10%	-15%	2	-2%	11µM*
CCN(C(=O)C(=O)c1c(C)[nH]c2ccccc12)c1ccccc1	nt	nt	nt	nt	3%
Cc1cc(NC(=O)Nc2ccc(C)c(C)c2)no1	17%	-15%	6	2%	7.9µM*
C=CCN1CCN(C(=O)c2ccc(-c3ccccc3)cc2)CC1	5%	-6%	1	1%	0%
C=C1C=C(Br)C2(OCCCO2)[C@H]2OC12 (stereo not given in full)	nt	1%[15.3 µM]	nt	nt	nt
COc1ccc2cc3cc(C(=O)NCc4ccco4)oc3nc2c1	-13%	55%	-4	11%	3%
CN(c1ccccc1)S(=O)(=O)c1cccc(NC(=O)c2cc3ccccc3oc2=O)c1	-26%	-7%	-1	-18%	11µM*
Cc1cccn2cc(-c3ccccc3)nc12	11%	-15%	-1	-20%	2µM*
CCCCOC(=O)c1ccc(NC(C)=O)cc1	-1%	?	-2	1%	48%
O=C(Nc1ccc(O)cc1)c1ccc(NC(=O)C2CCCO2)cc1 (stereo not given)	7%	-11%	-4	-7%	15%
Cc1cc(/C=C2\C=Cc3ccccc32)cc(C)c1[N+](=O)[O-]	nt	nt	nt	nt	-44%
CNc1ncnc2sc(-c3ccccc3)cc12	20%	-2%	0	0%	-11%
O=C(Cn1nnc(-c2ccccc2F)n1)N1CCCCC1	-3%	-11%	0	-5%	8.9µM*
COC(=O)c1c(SC)nc2ccccc2c1OCc1ccc(C)cc1	nt	6%	nt	nt	-7%
CCOC(=O)c1c(NC(=O)CSc2nc(-c3ccc(OC)cc3)cc(C(F)(F)F)n2)sc(C)c1C	nt	-8%	nt	nt	5%
COc1cccc(NC(=O)c2ccccc2F)c1	31%	nt	0	nt	7.9µM*
O=C(NCC1CCOCC1)c1ccc2nc(Cc3cccc(Cl)c3)oc2c1	-15%	i	-1	9%	10µM*
O=C(O)c1ccc(COc2ccc(CO)cc2Cl)cc1	5%	-4%	0	2%	7.9µM*
CCCN1CNc2c(c(=O)[nH]c(=S)n2CCCc2ccccc2)C1	nt	nt	nt	nt	31%
COc1ccc(-c2nc3sc(CCNC(=O)c4cccc(C(F)(F)F)c4)c(C)n3n2)cc1	nt	4%	nt	nt	6.3µM*
O=C(COC(=O)c1ccc2ncsc2c1)NCc1cccc(Cl)c1	0%	nt	0	nt	82%
C(=C\c1ccnc2ccccc12)/c1ccc(N2CCOCC2)cc1	nt	nt	nt	nt	-29%
Cc1ccc(/C=N/N2CCN(c3ccccn3)CC2)cc1	?	-6%	-1	-1%	?
O=C(NNC(=O)c1cccc2ccccc12)c1ccc(Cl)cc1Cl	31%	nt	0	nt	13µM*
Nc1ccc2oc(=O)ccc2c1I	nt	-4%	nt	nt	nt
Cc1ccc2oc(=O)c(/C=C(\O)c3ccccc3)nc2c1	-33%	-23%	-1	-10%	7.1µM*
O=C1CN(c2ccccc2)C(=S)N1C(=O)c1ccc(Br)cc1	-37%	-10%	0	0%	3.2µM*
O=[N+]([O-])c1ccc(-c2cn3c(n2)SCC3)cc1	22%	nt	0	nt	8.9µM*
